SW480 rerep – inducers of DNA re-replication in SW480 colon cancer cells; SW480 DNA re-replication, Hoechst DNA content imaging, 48 h; Potency, µM (doses to about 46.1 µM), for inactives: top-dose re-replication activation, actives largely listed as activators; hit rate 1.8% among 340,000; AID 624297; note: potency is the fitted concentration of half-maximal effect; % of control where 0% means no effect; nearly all actives have a fitted effect of over 55% in size
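Cells (250 per well) received 23 nL compound or DMSO by pin tool and were kept 48 hr at 37 C, 5% CO2. Nuclei were then stained with Hoechst for 40 min and scanned for DNA content.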
RORgamma inh – inhibitors of mouse ROR gamma transcriptional activity. hit rate 5.4% among 310,000. Potency, µM (highest dose often 53.6 µM), for inactives: at the top dose activity change, negative = inhibition, actives largely listed as inhibitors. Drosophila S2 Gal4-RORgamma UAS-luciferase reporter, 20 h. AID 2551. P51450; note: potency is the fitted concentration of half-maximal effect; % is set by controls: 0 for no effect and ±100 for the full control effect; nearly all actives have a fitted effect of over 60% in size
Target sequence (P51450 whole entry, looked up, the tested form may be a part): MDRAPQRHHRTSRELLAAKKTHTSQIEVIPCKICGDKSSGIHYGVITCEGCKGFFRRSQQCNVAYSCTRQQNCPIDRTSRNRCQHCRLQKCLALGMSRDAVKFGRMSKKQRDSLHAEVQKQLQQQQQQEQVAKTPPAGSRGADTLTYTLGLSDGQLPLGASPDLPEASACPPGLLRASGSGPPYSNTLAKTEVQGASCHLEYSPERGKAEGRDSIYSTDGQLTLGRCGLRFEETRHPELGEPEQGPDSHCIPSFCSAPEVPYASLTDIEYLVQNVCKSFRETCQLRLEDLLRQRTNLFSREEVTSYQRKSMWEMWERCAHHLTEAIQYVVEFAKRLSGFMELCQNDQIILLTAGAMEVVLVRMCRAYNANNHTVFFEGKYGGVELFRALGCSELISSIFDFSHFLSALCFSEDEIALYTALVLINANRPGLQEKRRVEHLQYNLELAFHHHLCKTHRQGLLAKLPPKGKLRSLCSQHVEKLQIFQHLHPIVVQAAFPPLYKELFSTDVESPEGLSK
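Schneider cells (Drosophila), stable Gal4 DBD–ROR gamma + UAS-luc; 1 hr cmpd preincubation; Cu2+ induction 700 uM final; 20 hr ambient; luminescence.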
Gal4-VP16 FLuc – counter-screen for ROR gamma inhibitors: Gal4-VP16 reporter; Drosophila S2 Gal4-VP16 UAS-luciferase, luminescence, 20 h; Potency, µM (highest dose often 53.6 µM), without a hit: top-dose activity, negative = inhibition, usual class: inhibitors; hit rate 3.5% among 310,000; AID 2546;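 note: Gal4-VP16 expression switched on by copper sulfate through the metallothionein promoter; potency is the fitted concentration of half-maximal effect; % is set by controls: 0 for no effect and ±100 for the full control effect; nearly all actives have a fitted effect of over 50% in size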
MCF10A rereplic – inducers of DNA re-replication in MCF 10A breast cells | hit rate 2.9% among 350,000 | MCF 10A DNA re-replication, Hoechst nuclear intensity, 48 h | Potency, µM (highest dose often 46.1 µM), without a hit: top-dose activity, positive = re-replication, actives largely listed as activators; note: potency is the fitted concentration of half-maximal effect; % of control where 0% means no effect; nearly all actives have a fitted effect of over 50% in size
IL-1B inflam inh – inhibitors of inflammasome signaling (IL-1 beta secretion); THP-1 LPS/ATP IL-1B secretion, AlphaLISA, 16 h; active compounds read low; activity change, % at 57.5 µM; hit rate 4.7% among 360,000; AID 743279; in the data active = activity change below about -50%; inconclusive = mostly about -30% to -49%; note: % is set by controls: 0 for no effect and ±100 for the full control effect
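THP-1 cells pretreated 1 hr with compounds (up to 57.5 uM final), then stimulated with LPS (250 ng/mL final) plus ATP (1.25 mM final); secreted IL-1B measured by AlphaLISA after 16 hr, decreased signal indicating inhibition.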
Numbers without * were called inactive; u = inconclusive; x = no result shown; [ ] = another dose, or the depositor's remark. The list is not random: actives were taken first. Their share in the collection is about 11%. Unless noted, calls come from the whole dose curve; as a rule, active = well fitted curve in the direction sought with a large enough effect; inconclusive = small, poorly fitted or top-dose-only effect, or another doubt; inactive = no such curve, though single readings can be large; an effect the other way counts as inactive or inconclusive.

SMILES	SW480 rerep	RORgamma inh	Gal4-VP16 FLuc	MCF10A rereplic	IL-1B inflam inh
Cc1nc(OCC(C)C)c2sc3nc4c(cc3c2n1)COC(C)(C)C4	-9%	16%	-3%	3%	-26
COc1ccc(NC(=O)c2cc(-c3sc(NC(=O)c4ccccc4)nc3C)n(CCO)n2)cc1	x	x	x	x	-12
COc1ccc(NC(=O)C2(C)CCN2C2Cc3ccccc3C2)cc1OC (stereo not given)	x	x	x	x	9
COC(=O)c1scc(S(=O)(=O)C(C)C)c1N/N=C(\C#N)C(=O)c1ccc(Cl)cc1	0%	-30%	u	6%	-8
Fc1cccc(C2NN=C(c3ccccc3)S2)c1 (stereo not given)	-7%	u	u	-3%	11
CCn1c(=O)n(CC)c2cc(NS(=O)(=O)c3ccccc3)ccc21	3%	4%	6%	8%	-3
COC(=O)N1C/C=C\C(c2ccc(OC)cc2)N(Cc2ccc(F)cc2)C(=O)C1 (stereo not given)	-10%	27%	11%	8%	-6
COc1cc2ccccc2cc1C(=O)Nc1ccc(CN2CCOCC2)cc1	-1%	-19%	-4%	u	u
O=C(c1cc(-c2ccccc2)nc2ccccc12)N1CCCC1	-14%	-11%	-7%	5%	-3
CCNC(=S)NNC(=O)CSc1nc2ccccc2[nH]1	-4%	4µM*	13µM*	-7%	-1
[O-]/C(=C(\C(=S)Nc1ccc(SC(F)F)cc1)[n+]1ccccc1)c1cc(Cl)ccc1Cl	22%	u	-1%	-10%	-24
CCOc1ccc2oc(C(=O)NCc3nc4ccccc4[nH]3)c(C)c2c1	0%	17%	-1%	18%	-19
O=C(NNC(=O)c1ccc2ccccc2c1O)c1cccs1	u	16µM*	u	12%	-8
COC(=O)CCSc1cc(NCCOC(C)=O)c([N+](=O)[O-])c2nonc12	-7%	-32%	-5%	u	-97*
CCn1c(SCC(=O)C(C)(C)C)nnc1-c1ccccn1	1%	25%	0%	23µM*	1
CCCNC1=C(N(C(C)=O)c2cccc(F)c2)C(=O)c2ccccc2C1=O	5.8µM*	u	u	0.73µM*	-84*
c1ccc(Cn2ncc3c(NCc4ccco4)ncnc32)cc1	5%	41%	-4%	-6%	-6
S=c1nc(C2CCCCC2)[nH]c2ccccc12	-3%	0.63µM*	8.9µM*	4%	33
Cc1ccc(C(=O)Nc2cccc(C(F)(F)F)c2)cc1NC(=O)c1nccn1C	-28%	-6%	-14%	38%	76
O=C(NCCOc1ccccc1)c1cc([N+](=O)[O-])ccc1N1CCOCC1	2.9µM*	x	x	10µM*	-11
Clc1cccc(OCCN2CCN(CCOc3cccc(Cl)c3)CC2)c1	u	30%	-23%	u	-85*
CCc1nnc(NC(=O)CSc2nccn2-c2ccccc2)s1	-9%	-4%	3%	-36%	0
O=C(CCl)N1CCN(S(=O)(=O)c2ccc3ccccc3c2)CC1	u	u	u	15µM*	-99*
Cc1ccc(S(=O)(=O)N2C[C@H]3C(=O)C[C@@H](c4ccc(Cl)cc4)N(S(=O)(=O)c4ccc(C)cc4)[C@H]3C[C@H]2c2ccc(Cl)cc2)cc1	x	x	x	x	7
CCN1CCN(S(=O)(=O)c2ccc3c4c(cccc24)C(=O)N3CC)CC1	29%	x	x	u	-14
SMILES	SW480 rerep	RORgamma inh	Gal4-VP16 FLuc	MCF10A rereplic	IL-1B inflam inh
CCn1c2ccccc2c2cc(NC(=O)CNCC3CCCO3)ccc21 (stereo not given)	3%	17%	-15%	6%	-52*
O=C(C1CC(=O)N(c2ccccc2F)C1)N1CCOCC1 (stereo not given)	-10%	x	x	0%	-7
Cc1cc(C)nc(-n2nc(C)c3c(C)c(C)c(C)nc32)n1	x	10µM*	-6%	x	x
O=C(NC1CCCC1)C(c1ccc(F)cc1)N(Cc1ccccc1Cl)C(=O)CCl (stereo not given)	u	-13%	-10%	u	-91*
O=C(CSc1ccccc1)Nc1ccc(N2CCOCC2)c(F)c1	-13%	21%	-10%	9%	-9
CCCc1nnc(NC(=O)c2cc3ccccc3oc2=O)s1	u	-1%	11%	-8%	-22
COCCCNC(=O)Cc1c(C)c2c(cc(C)c3c(C(C)(C)C)coc32)oc1=O	2.3µM*	25%	u	u	-3
COc1ccc2c(c1)c(CC(=O)NCc1cc([N+](=O)[O-])ccc1O)c(C)n2C(=O)c1ccc(Cl)cc1	-2%	u	u	23µM*	0
Cc1ccc(/C=C2/NC(=O)N(Cc3ccc(Br)cc3)C2=O)o1	u	u	u	16µM*	-9
NC(=O)C1CCN(C(=O)C(Cc2ccccc2)NC(=O)c2ccccc2)CC1 (stereo not given)	21µM*	x	x	27%	3
CCc1ccc(Nc2cnn(C34CC5CC(CC(CC(=O)O)(C5)C3)C4)c(=O)c2Cl)cc1	-16%	0%	-7%	-10%	-97*
CCN1CCN(C(=O)/C=C/c2ccc(C(C)C)cc2)CC1	8%	x	x	u	-3
O=c1c2cc([N+](=O)[O-])ccc2sn1-c1ccccc1	x	x	x	x	15
COc1cc(-c2cc(C(=O)Nc3ccncc3)c3ccccc3n2)cc(OC)c1OC	29%	x	x	23%	-50*
CN(C)Cc1ccccc1-c1cncnc1NCc1ccccc1	x	-9%	-3%	x	x
Cc1cc(C)c2nc(/N=C(\N)NC(=O)c3ccccc3)nc(C)c2c1	-6%	0%	-13%	20%	-27
COc1cccc(-c2nc3ccccc3c(=O)o2)c1	u	-6%	-2%	2%	16
CCN1CCN(Cc2ccc(NC(=O)c3cc(NC(=O)c4cncc(-c5ccc(C#N)cc5)c4)cc(OC)c3)cc2C(F)(F)F)CC1	24%[9.22 µM]	2.8µM*	3.5µM*	10µM*	-59*
N#Cc1ccccc1OCC(=O)OCC(=O)NC1CC1	-26%	x	x	-4%	0
CCOC(=O)C1(Cc2cccc(OC)c2)CCN(Cc2cc(OC)ccc2OC)CC1	23µM*	-1%	1%	u	-67*
COc1ccc(OC(=O)/C=C/c2ccc([N+](=O)[O-])cc2)cc1	-4%	u	8.9µM*	2%	22

High-throughput results: PubChem, National Center for Advancing Translational Sciences (NCATS)
